From PubChem
Rows were chosen to be rich in hits. Some 18% of all compounds tested hit in one or more screens of this group.
LDHA block = blocks human lactate dehydrogenase A; P00338; purified LDHA, NADH/diaphorase-resazurin fluorescence; active compounds read low; activity change, % (values are at about 110 or 230 µM); 480,000 compounds, 0.15% hits; AID 1347041; in the data active means activity change below about -30%; inconclusive means mostly about -25% to -30%
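Remaining NADH was detected by diaphorase (0.133 mg/mL) converting 37 µM resazurin to fluorescent resorufin, read at 0 and 20 minutes. The preceding 5-minute room-temperature reaction used 2 nM LDHA, 0.2 mM sodium pyruvate and 0.06 mM NADH at pH 7.4.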
TDP1 cell CPT = growth inhibition of DT40 Tdp1-/-;hTDP1 cells with camptothecin (screen for TDP1 inhibitors). chicken DT40 Tdp1-/-;hTDP1 cells + 20 nM CPT, ATP luminescence, 48 h. Potency, µM (series often up to 46.2 µM), hits mostly inhibitors. 420,000 compounds, 12% hits; further: nearly all actives have a fitted effect of over 55% in size
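Chicken DT40 Tdp1-/- cells stably complemented with human TDP1 were seeded at 400 cells/well in medium containing 20 nM camptothecin, exposed to pin-transferred compounds, and grown at 37 °C for at least 48 hr. Viability was read as ATP luminescence.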
IL1B secr inh = inflammasome signaling inhibition, IL-1 beta readout; THP-1 LPS/ATP IL-1B secretion, AlphaLISA, 16 h; active compounds read low; activity change, % at 57.5 µM; 360,000 compounds, 4.7% hits; AID 743279; in the data active means activity change below about -50%; inconclusive means mostly about -30% to -49%
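Secreted IL-1B measured by AlphaLISA bead assay after 16 h compound exposure of THP-1 cells; compounds (final up to 57.5 uM) added 1 h before LPS (250 ng/mL) and ATP (1.25 mM) stimulation; lower signal means less secretion.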
VP16 counter = Gal4-VP16 reporter inhibition counter-screen. AID 2546. 310,000 compounds, 3.5% hits. Potency, µM (doses to about 53.6 µM), actives largely listed as inhibitors. Drosophila S2 Gal4-VP16 UAS-luciferase, luminescence, 20 h;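 further: Gal4-VP16 expression switched on by copper sulfate through the metallothionein promoter; nearly all actives have a fitted effect of over 50% in size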
DT40 TDP1 no CPT = qHTS for Inhibitors of human tyrosyl-DNA phosphodiesterase 1 (TDP1): qHTS in cells in absence of CPT; DT40 Tdp1-/- hTDP1 cells, no CPT, ATP luminescence, 48 h; Potency, µM (top dose mostly 46.2 µM), hits mostly inhibitors; 420,000 compounds, 15% hits; further: nearly all actives have a fitted effect of over 55% in size
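Readout: luminescence from CellTiter-Glo after 30 min in the dark at RT. Cells: DT40 Tdp1-/- with stable hTDP1, 400/well. Exposure: compounds alone, ≥48 hr, 37 °C.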
RORg inh = ROR gamma (mouse) transcription inhibition; Potency, µM (highest dose often 53.6 µM), most hits filed as inhibitors; AID 2551; 310,000 compounds, 5.4% hits; Drosophila S2 Gal4-RORgamma UAS-luciferase reporter, 20 h; P51450; further: nearly all actives have a fitted effect of over 60% in size
Target sequence (P51450 whole entry, looked up, the tested form may be a part): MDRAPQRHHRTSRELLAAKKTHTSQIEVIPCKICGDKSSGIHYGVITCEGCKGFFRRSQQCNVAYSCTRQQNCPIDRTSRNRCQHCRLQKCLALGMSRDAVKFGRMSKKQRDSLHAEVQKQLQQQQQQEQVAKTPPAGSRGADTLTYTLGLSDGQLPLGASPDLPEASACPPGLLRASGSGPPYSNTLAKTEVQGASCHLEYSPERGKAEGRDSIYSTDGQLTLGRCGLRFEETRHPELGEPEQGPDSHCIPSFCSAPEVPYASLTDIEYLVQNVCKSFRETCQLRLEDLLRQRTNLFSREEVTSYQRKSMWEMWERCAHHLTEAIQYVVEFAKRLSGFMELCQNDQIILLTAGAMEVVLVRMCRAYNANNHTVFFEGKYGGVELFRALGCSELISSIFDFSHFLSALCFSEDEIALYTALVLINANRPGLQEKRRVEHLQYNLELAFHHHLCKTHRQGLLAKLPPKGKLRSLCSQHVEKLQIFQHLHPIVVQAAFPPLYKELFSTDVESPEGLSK
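In this cell-based reporter format, copper sulfate (700 uM final) drives Gal4–ROR gamma fusion expression from a metallothionein promoter in Drosophila Schneider cells; compounds preincubated 1 hr, reporter read after 20 hr at ambient temperature.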
Each line names hits and unclear results; the compound was inactive in the other large screens. Unless noted, the call rests on the fitted dose curve; in most records, active means well fitted curve in the direction sought with a large enough effect; inconclusive means small, poorly fitted or top-dose-only effect, or another doubt; inactive means no such curve, though single readings can be large; an effect the other way counts as inactive or inconclusive.

CC(C)Oc1ccc(C(=O)Nc2cc(S(=O)(=O)N3CCOCC3)ccc2N2CCOCC2)cc1	TDP1 cell CPT inconclusive, DT40 TDP1 no CPT 21µM (no result: VP16 counter, RORg inh)
O=C(CCNC(=O)c1ccc([N+](=O)[O-])cc1)NCCc1ccccc1	TDP1 cell CPT inconclusive, IL1B secr inh -57.3, DT40 TDP1 no CPT inconclusive
CN(Cc1ccccc1)C(=O)c1ccc(NC(=O)C2CCCN(C(=O)OC(C)(C)C)C2)cc1 (configuration not stated)	TDP1 cell CPT inconclusive, DT40 TDP1 no CPT 18.4µM (no result: VP16 counter, RORg inh)
Cc1cc2oc(C(=O)NCC(c3ccco3)N3CCCC3)c(C)c2cc1C (configuration not stated)	TDP1 cell CPT inconclusive, DT40 TDP1 no CPT 21µM (no result: VP16 counter, RORg inh)
C=CCn1c(=O)/c(=C\c2ccsc2)s/c1=C(/C#N)C(=O)NCCN1CCOCC1	TDP1 cell CPT inconclusive, IL1B secr inh inconclusive, DT40 TDP1 no CPT inconclusive, RORg inh inconclusive
N#CCCN(CCC#N)c1ccncc1	none (no result: TDP1 cell CPT, IL1B secr inh, VP16 counter, DT40 TDP1 no CPT, RORg inh)
COc1cccc(OC)c1C(=O)C1CC(=O)Nc2c1c(C)nn2-c1ccc(F)cc1 (configuration not stated)	none (no result: TDP1 cell CPT, IL1B secr inh, VP16 counter, DT40 TDP1 no CPT, RORg inh)
CN1CCCN(C(=O)c2cc3cc(Cl)ccc3oc2=O)CC1	none (no result: TDP1 cell CPT, IL1B secr inh, VP16 counter, DT40 TDP1 no CPT, RORg inh)
Cc1ccc(CNc2ncnc3[nH]ncc23)cc1	TDP1 cell CPT inconclusive, DT40 TDP1 no CPT inconclusive (no result: VP16 counter, RORg inh)
Cc1ccc(CN(C(=O)COc2ccc(Br)cc2)c2ccccn2)o1	TDP1 cell CPT inconclusive, DT40 TDP1 no CPT 16µM (no result: IL1B secr inh, VP16 counter, RORg inh)
Cc1c(C)c2ccc(OCC(=O)OCc3ccccc3)c(C)c2oc1=O	none (no result: TDP1 cell CPT, IL1B secr inh, VP16 counter, DT40 TDP1 no CPT, RORg inh)
CCCOc1ccc(CNC2CC2)cc1	none (no result: TDP1 cell CPT, IL1B secr inh, VP16 counter, DT40 TDP1 no CPT, RORg inh)
Cc1oc(-c2ccccc2F)nc1CN1CCC(C(=O)NCCc2ccccc2)CC1	TDP1 cell CPT inconclusive, DT40 TDP1 no CPT inconclusive (no result: IL1B secr inh, VP16 counter, RORg inh)
COc1ccc(C(=O)CCC(=O)N2CCN(c3ccccc3)CC2)cc1	TDP1 cell CPT 16.4µM, DT40 TDP1 no CPT inconclusive
O=C(NCC(c1ccco1)N1CCCC1)c1cc2cc(Cl)ccc2o1 (configuration not stated)	TDP1 cell CPT 18µM, DT40 TDP1 no CPT inconclusive (no result: VP16 counter, RORg inh)
O=C(Cn1c(=O)c2sccc2n(Cc2cccc([N+](=O)[O-])c2)c1=O)NCCc1ccccc1	TDP1 cell CPT inconclusive, DT40 TDP1 no CPT inconclusive, RORg inh inconclusive
COc1ccc(Cl)cc1NC(=O)Cn1cnc2sc(C)c(S(=O)(=O)N3CCN(c4ccccc4OC)CC3)c2c1=O	TDP1 cell CPT 7.3µM, DT40 TDP1 no CPT 7.3µM (no result: IL1B secr inh, VP16 counter, RORg inh)
Cc1cccc(N=N/C(=C\O)C(=O)c2cccs2)c1	TDP1 cell CPT inconclusive, IL1B secr inh -67.3, DT40 TDP1 no CPT inconclusive
CCCN1C(=O)C(O)(CC(=O)c2ccc3c(c2)OCO3)c2ccccc21 (configuration not stated)	none (no result: TDP1 cell CPT, IL1B secr inh, VP16 counter, DT40 TDP1 no CPT, RORg inh)
O=C(NCCc1cccnc1)c1cccc(Cl)c1	none (no result: TDP1 cell CPT, IL1B secr inh, VP16 counter, DT40 TDP1 no CPT, RORg inh)
c1cc(CNC2CCCC2)cs1	none (no result: TDP1 cell CPT, IL1B secr inh, VP16 counter, DT40 TDP1 no CPT, RORg inh)
Cc1ccc2nc(-c3cc(NC(=O)c4ccc5c(c4)OCCO5)ccc3Cl)oc2c1	TDP1 cell CPT inconclusive, DT40 TDP1 no CPT 16.4µM (no result: IL1B secr inh, VP16 counter, RORg inh)
CCCCc1ccc(NC(=O)CSc2nc3ccccc3nc2N2CCOCC2)cc1	TDP1 cell CPT inconclusive, DT40 TDP1 no CPT 25.9µM (no result: IL1B secr inh, VP16 counter, RORg inh)
O=C(O)CCC(=O)NCCn1c(-c2ccccc2)csc1=Nc1ccccc1	none
Cc1ccc(NC(=S)N2CCN(S(=O)(=O)c3ccc(C)cc3)CC2)cc1	RORg inh 13µM
NC(=O)c1nn(CC(=O)Nc2cccc3cccnc23)c(=O)c2ccccc12	none (no result: TDP1 cell CPT, IL1B secr inh, VP16 counter, DT40 TDP1 no CPT, RORg inh)
Nc1nnc(SCC(=O)OCC(=O)c2ccccc2Br)s1	TDP1 cell CPT 25.9µM, DT40 TDP1 no CPT inconclusive
Cc1cccc(NC(=O)CNC(=O)CCc2nc3sc4c(c3c(=O)[nH]2)CCCC4)c1C	DT40 TDP1 no CPT inconclusive (no result: VP16 counter, RORg inh)
COc1cc(/C=C/C(=O)c2c(O)c3ccccc3oc2=O)cc(OC)c1OC	none (no result: TDP1 cell CPT, IL1B secr inh, VP16 counter, DT40 TDP1 no CPT, RORg inh)
CCOc1ccc(CNC(=O)c2ccc(NC(=O)c3nnc(C)s3)cc2)cc1OC	none (no result: TDP1 cell CPT, IL1B secr inh, VP16 counter, DT40 TDP1 no CPT, RORg inh)
CC(=O)Nc1ccc(NC(=O)CC2C(=O)NCCN2C(=O)CN2CCN(c3ncccn3)CC2)cc1 (configuration not stated)	none (no result: TDP1 cell CPT, IL1B secr inh, VP16 counter, DT40 TDP1 no CPT, RORg inh)
